Rows were chosen to be rich in hits. Some 0.63% of all compounds tested hit in one or more screens of this group.
TCR act – activators of T cell receptors. 330,000 tested, under 10 active. Potency, µM (doses to about 9.22 µM), actives largely listed as activators. primary human leukocytes, anti-CD3, IL-2 HTRF, 48 h. AID 504894; active = well fitted activation curve with a large enough effect; inconclusive = small, poorly fitted or top-dose-only effect, or another doubt; inactive = no such curve, though single readings can be large or run the other way
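Readout: HTRF IL-2, Eu-cryptate/d2 antibody pair, 320nm excitation, 665nm emission. Stimulus: a-CD3 beads, no co-stimulation. Cells: primary human leukocytes. Exposure: 48 hr with compound.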
TSHR antag – human thyrotropin receptor antagonism | P16473 | TSHR-expressing cells, TSH-stimulated cAMP HTRF, 2 h; stronger effect = lower value | activity change, negative = inhibition, % at 11.5 µM | actives 0.2% (n = 330,000) | AID 504810;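 active = activity change below a set negative limit, meaning inhibition stronger than a set level, cut at about -70% in these data; inconclusive = activity change between two set negative limits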
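Freshly harvested TSHR cells receive pin-tooled compound, then EC80 TSH at 4nM final. After 2 hours at 37 deg C, antibody in lysis buffer and cAMP-d2 are added; 30 minutes at ambient temperature precede the HTRF read.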
Pin1 inh – blocks the human prolyl isomerase Pin1; AID 504891; actives 0.009% (n = 390,000); Q13526; Pin1 FP peptide displacement, HiFluor488, 10 min; Potency, µM (titrated, usually from 115 µM), most hits filed as inhibitors; active = well fitted inhibition curve with a large enough effect in the polarisation, with a control signal flat, not every such curve was filed as active; inconclusive = small, poorly fitted or top-dose-only effect, or effect the other way, or a change in a side signal; inactive = no such curve, though single readings can be large or run the other way; the % refers to the polarisation
Target sequence (Q13526 whole entry, looked up): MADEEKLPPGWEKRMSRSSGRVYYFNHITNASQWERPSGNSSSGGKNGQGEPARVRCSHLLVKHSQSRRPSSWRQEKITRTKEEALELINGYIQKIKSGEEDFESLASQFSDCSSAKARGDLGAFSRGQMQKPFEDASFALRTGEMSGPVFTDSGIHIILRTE
gsp agonist – agonists of gsp mutant (McCune-Albright syndrome); actives 0.13% (n = 340,000); Potency, µM (doses to about 76.9 µM), most hits filed as activators; gsp mutant cells, cAMP HTRF, 30 min; AID 624287; active = well fitted activation curve with a large enough effect; inconclusive = small, poorly fitted or top-dose-only effect, or another doubt; inactive = no such curve, though single readings can be large or run the other way; cell line not stated here;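 also: phosphodiesterase inhibitor Ro 20-1724 added with compounds to block cAMP breakdown; nearly all actives have a fitted effect of over 60% in size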
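Cells stably selected in G418 were plated at 2000/well, grown 16-24 hr, then given compounds in DMSO with the PDE inhibitor […] (300 uM solution added) for 30 min at 37C; cAMP was read by HTRF.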
gsp antagonist – antagonizes gsp, the McCune-Albright syndrome mutation; actives 0.4% (n = 340,000); Potency, µM (titrated, usually from 76.9 µM), actives largely listed as inhibitors; gsp-mutant cells, cAMP HTRF, 30 min; calls by dose curve; cell line not stated here;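 also: intracellular cAMP measured with PDE inhibitor Ro 20-1724 present during compound exposure; nearly all actives have a fitted effect of over 65% in size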
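Cells in G418 medium, seeded 16-24 h, 37C; buffer exchange to DPBS + 1 mM CaCl2, 0.5 mM MgCl2, 0.05% BSA; cpds in DMSO + […] (300 uM stock), 30 min 37C; HTRF cAMP detection.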
Numbers stand for hits; . = inactive; ? = inconclusive; / = no result shown; + = active, no number; [ ] = another dose, or the depositor's remark.

SMILES	TCR act	TSHR antag	Pin1 inh	gsp agonist	gsp antagonist
COc1ccc(Nc2nnc(-c3ccc(O)cc3)c3ccccc23)cc1	.	.	.	.	25µM
Cc1ccc(NC(=O)COc2ncnc3sccc23)cc1S(=O)(=O)N(C)C	.	.	.	.	.
C/C=C(\C)c1nnc(NC(=O)C(C)C)s1	.	.	.	.	.
CCN(CC)CCN1C(=O)c2cccc3cc(N)cc(c23)C1=O	.	-76	?	.[15.4 µM]	?
COc1ccccc1C(CC(=O)c1ccccc1)CC(=O)c1ccccc1	.	.	?	.	.
CCCN1CCN(CCCNC(=O)Cn2nc(C)n3c(cc4cc(OC)ccc43)c2=O)CC1	.	-88	.	.	.
COc1ccc(OC)c(NC(=O)C(C)OC(=O)c2cc3ccccc3[nH]2)c1 (centres undefined)	.	/	.	.	22µM
COc1ccc(NS(=O)(=O)c2cccc(NC(=O)C3=NN(c4ccccc4)C(=O)CC3)c2)cc1	.	-112	.	.	?
Cc1cc(Cl)c2oc(C(=O)N3CCOCC3)c(C)c2c1	/	/	/	.	/
CCOc1ccccc1C(=O)Nc1ccc(S(=O)(=O)Nc2nccc(C)n2)cc1	.	.	.	6.3µM	.
CCC(=O)Oc1ccc(C/C(=N\O)c2ccc(O)cc2O)o1	/	.	.	.	5.6µM
CCOc1ccccc1C1N(c2ccc(OC)cc2)C(=O)C2CCCN21 (centres undefined)	.	.	.	.	.
Cc1ccc(S(=O)(=O)NCc2ccc3c(c2)cc(C)n3C)cc1	.	.	.	.	.
O=C(O)c1cccc(Nc2nc(-c3ccc([N+](=O)[O-])cc3)nc3ccccc23)c1	.	.	.	?	.
Cc1ccc(-n2c(O)c(/C=N/Nc3ccc(S(=O)(=O)N4CCOCC4)cc3[N+](=O)[O-])c3ccccc3c2=O)c(C)c1	.	.	.	.[15.4 µM]	40µM
CC(C)CC(=O)n1sc(NC(=O)c2ccccc2)nc1=O	.	.	.	.	28µM
CCCNc1nc(Nc2ccc(C)cc2)nc(N2CCCC2)n1	.	.	.	.	31.6µM
C[C@@H]1CN([C@H](C)CO)C(=O)c2cc(Br)cnc2O[C@H]1CN(C)C(=O)c1ccccc1	/	/	/	.	/
Cc1ccc(C(=O)Nc2nc(=O)n(C)s2)cc1	.	.	.	.	22µM
Clc1ccc(-c2csc(-c3ccno3)n2)cc1	.	.	.	.[15.4 µM]	.
c1ccc(-c2cn3c(n2)CCC3)cc1	.	.	.	.	.
CCOC(=O)N1CCN(C(=O)c2ccc(S(=O)(=O)NCc3ccco3)cc2)CC1	.	.	.	.[15.4 µM]	.
COc1ccc2c(c1)oc(=O)c1ccccc12	.	.	.	.	.
Cc1ccc(CNC(=O)CCNC(=O)N2CCn3c2nc2ccccc23)cc1	.	-111	.	.	.
O=C(CNC(=O)C1CCCCC1)OCC(=O)c1ccc(-c2ccccc2)cc1	/	/	.	/	/
SMILES	TCR act	TSHR antag	Pin1 inh	gsp agonist	gsp antagonist
CC(C)OCCCn1c(SCC(=O)Nc2ccccc2C(F)(F)F)nc2nccnc2c1=O	.	.	.	40µM	.
CCc1ccc(NC(=O)Cn2nnc(C(=O)NCCc3ccc(OC)c(OC)c3)c2N)cc1	.	.	.	.	.
COc1ccc(N2C3=C(C(=O)CC(C)(C)C3)C(c3ccccc3OC)C3=C2CC(C)(C)CC3=O)cc1	.	.	.	?	28µM
Cc1ccc(C)c(N2CCN(C(=O)CCNC(=O)Cn3ccc4ccccc4c3=O)CC2)c1	.	.	.	?	.
CCOc1ccccc1C(=O)Nc1ccc(S(=O)(=O)Nc2cc(OC)nc(OC)n2)cc1	.	.	.	20µM	.
O=c1[nH]c(=O)n(Cc2ccccc2)c2c1C(C(F)(F)F)(C(F)(F)F)N=C(c1ccco1)N2	.	.	.	.	35.5µM
CC1CCCCN1C(=O)c1cccc(NC2=C(Cl)C(=O)N(Cc3ccccc3)C2=O)c1 (centres undefined)	.	.	.	.	28µM
Clc1ccc(-[n+]2c(-c3cccc(Br)c3)[nH]c3nc4ccccc4nc32)cc1	.	.	.	.[15.4 µM]	?
Cc1cc(NC(=O)CCN2CC(C)OC(C)C2)ccc1Br (centres undefined)	.	.	.	.	.
O=S(=O)(c1cccc(NC(=S)N2CCN(c3cccc(Cl)c3)CC2)c1)C(F)F	.	.	.	.[15.4 µM]	32µM
O=C(NC(Nc1nc2ccc([N+](=O)[O-])cc2s1)(C(F)(F)F)C(F)(F)F)c1cccnc1	.	?	.	?	35.5µM
CC(Oc1ccccc1)C(=O)N=Nc1c(O)[nH]c2ccc([N+](=O)[O-])cc12 (centres undefined)	.	.	.	.	.
CCc1cc(=O)oc2c3c(cc(OCC(=O)NC4CC4)c12)OC(C)(C)CC3	.	.	.	/	.
CCOC(=O)c1ccc(N2CCN(C(C)=O)CC2)c(NC(=O)c2cccnc2)c1	.	.	.	.	50µM
COc1ccc(CCN2C(=O)CSC2=Nc2ccc(C(C)C)cc2)cc1OC	.	.	.	.[15.4 µM]	28µM
CC(=O)Nc1ccc(NC(=O)C2CCCN2C(=O)NC2CCCCC2)cc1 (centres undefined)	.	.	.	.	.
O=Cc1ccc(C(=O)OCC(=O)N2CCCC2)cc1	.	.	.	.[15.4 µM]	.
C[C@H]1O[C@H](O[C@H]2[C@H](O[C@@H]3CC[C@@]4(C)C(CC[C@]5(C)C4CC=C4[C@@H]6CC(C)(C)CC[C@]6(C(=O)O[C@@H]6O[C@H](CO)[C@@H](O)[C@H](O)[C@H]6O)CC[C@]45C)C3(C)C)O[C@H](C(=O)O)[C@@H](O)[C@@H]2O)[C@@H](O)[C@@H](O)[C@@H]1O (some centres undefined)	.	.	.	.	.
Cn1c(=O)c2c(nc(SCCN3CCOCC3)n2C)n(C)c1=O	.	.	.	8.9µM	.
COc1ccc(CCN(C)C(=O)N2CCOCC2)cc1OC	/	.	.	.	.
O=C(Nc1nc2ccccc2c(=O)s1)c1ccc(F)cc1Cl	.	.	.	14.1µM	.
Cc1snc(S(=O)(=O)/C(C#N)=N/Nc2cccc(C(F)(F)F)c2)c1C#N	.	.	.	.	35.5µM
CSc1ncccc1C(=O)NNC(=O)c1ccc(NS(=O)(=O)c2cccs2)cc1	.	.	.	.	.
OCC1OC(Oc2cccc3ccccc23)C(O)C(O)C1O (centres undefined)	.	?	.	.	.
Cc1ccc(-c2nc(NCc3cccnc3)c3ccccc3n2)cc1	.	.	.	.	35µM
Cc1nc2c(C(=O)NCCC(C)C)c[nH]n2c(=O)c1Cc1ccccc1F	.	.	/	.	20µM
